# In all, about 48,000 compounds went through this assay and about 13,000 (27%) showed an effect of 50% or more. This is one part of the list.
# Test system: Wolbachia pipientis
# Experiment: Anti-Wolbachia Cell-Based Screen
# Type: functional
# Design: scale not given: in the data most compounds retested in dose-response had high values
# Details: 5 µM
row,SMILES,Percent Effect [%]
1,CCN1CCc2c(sc3c2C(=O)NC(/C=C/c2ccco2)N3)C1 (centres undefined),144
2,CN1CCOC(CNCc2csc(C3CCCCC3)n2)C1 (centres undefined),102.8
3,O=C(NC1CCN(c2ncccn2)CC1)c1cc2c(cc1O)CCCC2,1.017
4,Cc1cc(C)n(CC2CN(Cc3cccc(C(N)=O)c3)CCO2)n1 (centres undefined),-10.5
5,O=C(C1CCCC1)N1CCn2c(nnc2C2CCCNC2)C1 (centres undefined),107.7
6,c1cnc(-c2nc(CN3CCC(c4ccn[nH]4)CC3)cs2)nc1,-2.472
7,O=C1NC(c2ccccc2)=N[C@@]12CC[C@@H]1CN(Cc3cccnc3)C[C@@H]12,0.6919
8,NC(=O)Nc1cccc(CNC(=O)CCCOCc2ccccc2)c1,-14.12
9,CCCn1ccnc1SCCNS(=O)(=O)c1ccccc1,8.595
10,CO[C@H]1CN(C(C)C)C[C@@H]1NC(=O)c1cc(-c2ccccc2O)n[nH]1,3.341
11,CC(=O)N1CCc2[nH]nc(C(=O)N3CCOCC3)c2C1,-13.35
12,Cc1ccc(C)c2c1NC(=O)C2CC(=O)O (centres undefined),5.742
13,Cc1cnn(CCNCc2csc(C)n2)c1,11.83
14,CCC(O)(CNCc1cc[nH]n1)c1ccc(Br)cc1 (centres undefined),7.461
15,CCC(NS(C)(=O)=O)c1ccccc1C (centres undefined),-2.544
16,Cc1ccc(C(=O)NCCCN(C)S(C)(=O)=O)cc1-n1cccc1,108.6
17,COC(=O)NCCCC(=O)NC1(c2cccc(Cl)c2)CC1,-10.63
18,Cc1nn(C)c(C)c1C(=O)N1CCN(c2ccncc2Cl)CC1,86.38
19,Cn1cc(CCC(=O)N2C[C@H]3CC[C@@H]2CN(Cc2ccccc2)C3)cn1,-15.29
20,COCCN(CCOC)c1ncccc1I,19.77
21,Cc1cnc(N2CCc3c(CNc4ccnc(C)n4)cncc3C2)nc1.Cl,94.65
22,CCN(C)C(=O)c1cccc(C(=O)N(C)Cc2cccc(O)c2)c1,101.4

row,SMILES,Percent Effect [%]
1,CCNc1cc2c(nn1)CCN(C(=O)Cc1c(C)noc1C)C2,-1.817
2,CC(=O)N(C/C=C/c1ccccc1)CCO,-9.29
3,COc1cc(OC)cc(C2CCN(CC(=O)NCC(F)(F)F)C2)c1 (centres undefined),-9.174
4,Cc1cccc(N2CC3(CCN(c4nncs4)C3)CC2=O)c1 (centres undefined),106.3
5,O=C(c1ccc[nH]1)N1CCOC2(COCCN(c3cncnc3)C2)C1 (centres undefined),-9.951
6,Cc1csc(CNc2nc3c(s2)c(C)nn3C)n1,-2.391
7,Cc1ccc(C(CNC(=O)Nc2cn[nH]c2)N2CCOCC2)o1 (centres undefined),59.24
8,COc1ccc(CCNC(=O)N2CCN(C)[C@@H]3CS(=O)(=O)C[C@@H]32)cc1,3.976
9,CC1(C)[C@H](Cc2cc(CN3CCOCC3)on2)C[C@@H]1NC(=O)C1CCC1,3.49
10,CC(C)(C)n1nc(C(=O)NCC2(C(N)=O)CCOCC2)cc1C1CC1,8.942
11,COc1cc(C)ccc1OCC(=O)NS(=O)(=O)c1cc(F)ccc1F,4.965
12,CCOc1ccc(C(=O)NCCCNc2ncccn2)cc1,-0.3981
13,CCOC(=O)CNc1nc(C(C)(C)C)nc2c1cnn2C,2.145
14,CN(Cc1cccnc1)[C@@H]1CN(C(=O)c2ccco2)[C@@H]2CCCO[C@H]12,99.41
15,c1cnc(-c2cnc(N3CCSCC3)nc2C2CCCO2)cn1 (centres undefined),-3.576
16,COCc1c(Br)cccc1NC(=O)CC(F)(F)F,-8.675
17,CC(Nc1ccc(N2C(=O)CCCC2=O)cc1)c1ccc(C#N)cc1 (centres undefined),-5.853
18,Nc1nc2c(c(N3CCC(CCn4cccn4)CC3)n1)CCNCC2,1.454
19,COC1CCN(C(=O)NCC(N)=O)CC(=O)N(C)c2ccccc21 (centres undefined),98.17
20,CCS(=O)(=O)NCC1Cn2nnc(-c3cccc(C)c3)c2CO1 (centres undefined),-10.41
21,CCOCCCn1c(NC(=O)c2cnn(C)c2)nc2ccccc21,-0.9199
22,CN(Cc1cc(C(C)(C)C)n[nH]1)Cc1c[nH]nc1-c1ccc(F)cc1,-14.5

row,SMILES,Percent Effect [%]
1,Cc1nc(N(Cc2ccncc2)CC2CCCO2)c2ccsc2n1 (centres undefined),2.161
2,CC(C)NC(=O)[C@@H]1C[C@H](N)CN1C(=O)c1cc2c([nH]c1=O)CCCC2,1.783
3,COC(=O)N1CCC(NC(=O)Cn2cc(C)c3ccccc32)CC1,-17.34
4,O=C1CC2(CCCC2)C(=O)N1CC(O)COCc1ccccc1F (centres undefined),-41.58
5,O=C1CC(N(C(=O)c2ccc(Oc3ccccc3)cc2)C2CC2)C(=O)N1 (centres undefined),-10.84
6,CCOc1ccccc1C(CC(=O)Nc1ccccc1F)NC(C)=O (centres undefined),-7.406
7,CN1CCO[C@@H]2CN(C(=O)NCc3cccc(F)c3)CC[C@@H]2C1,89.36
8,CCC(Cn1ccnc1)n1cnc2scc(C)c2c1=O (centres undefined),110.7
9,Cc1cccc(Nc2cc(C3CCCN(CC(N)=O)C3)ccn2)n1.O=CO.O=CO (centres undefined),109.2
10,CNc1ncccc1C(=O)N1CCCC2(CCN(C)CC2)CC1,-1.008
11,Cc1cnc(N2C[C@@H]3CCN(CC4CC4)C(=O)[C@H]3C2)nc1,4.769
12,O=C(NCCn1ccnc1)C1COCC(=O)N1Cc1ccccc1 (centres undefined),-11.36
13,O=C(c1cscn1)N1CCC2(CCN(S(=O)(=O)c3ccccc3)C2)C1 (centres undefined),-2.264
14,Cc1ccccc1CN(Cc1ccccn1)C(=O)CNS(C)(=O)=O,-13.04
15,Cc1cc(N2C[C@H](C3CC3)[C@@H](N)C2)nc(N2CCCCC2)n1,11.86
16,Cc1nc(CN2C(=O)COC3(CCN(Cc4ccsc4)CC3)C2C)cs1.O=C(O)C(F)(F)F (centres undefined),114.5
17,O[C@@H]1CN(Cc2cc(Cl)cc3cccnc23)C[C@@H]1O,10.63
18,CN(C)CCCNC(=O)c1cc(Br)c2c(c1)OCCO2,-6.944
19,O=C1CC(N(C(=O)CCc2c[nH]c3ccccc23)C2CC2)C(=O)N1 (centres undefined),78.13
20,O=C(c1ccncc1)N1CCCN(Cc2nnc(C3CC3)o2)CC1,-12.73

# Reference: ChEMBL document CHEMBL3988442, “University of Dundee, Small-Polar-MMV Screening Library” (2021)
